The source made the active and inactive calls. The calls were made as follows: active = hit-call score of the fitted dose curve at least 0.9, where 1 is the maximum; inactive = score below 0.9.
Experiments:
Settings in all cases: mRNA level, 48 h; actives raise or lower the signal
[1] = read-out: Fatty acid synthase (Homo sapiens) (UniProt P49327); experiment: LTEA_HepaRG_FASN: Life Technologies and Expression Analysis (LTEA) Assay for Fatty Acid Synthase (FASN) using HepaRG (AID 2283448)
Method in brief: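 Differentiated HepaRG cells in serum-free induction medium exposed 48 h in duplicate to eight half-log concentrations, top 100 uM, 0.5% DMSO. FASN mRNA by qRT-PCR normalised to ACTB, GAPDH, POLR2A; bidirectional fit versus DMSO.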

[2] = read-out: Cyclin D2 (CCND2), CCND2 (gene 894); experiment: LTEA_HepaRG_CCND2: Life Technologies and Expression Analysis (LTEA) Assay for Cyclin D2 (CCND2) using HepaRG (AID 2283449);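 also: CCND2 transcript measured by TaqMan qRT-PCR and normalised to three housekeeping genes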
Method in brief: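 Chemicals in 0.5% DMSO, eight half-log concentrations from 100 uM top, were applied in duplicate for 48 h to human HepaRG cells in serum-free induction medium. CCND2 mRNA by TaqMan qRT-PCR, normalised to ACTB/GAPDH/POLR2A; bidirectional fit versus DMSO.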

[3] = read-out: Cyclin Dependent Kinase Inhibitor 1A (CDKN1A), CDKN1A (gene 1026); experiment: LTEA_HepaRG_CDKN1A: Life Technologies and Expression Analysis (LTEA) Assay for Cyclin Dependent Kinase Inhibitor 1A (CDKN1A) using HepaRG (AID 2283450)
Method in brief: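 Gain or loss of CDKN1A transcript is scored by bidirectional fitting against 0.5% DMSO vehicle. Human HepaRG cultures receive chemicals for 48 h across an 8-point series peaking at 100 uM; expression comes from qRT-PCR.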

[4] = read-out: Cyclin D1 (CCND1), CCND1 (gene 595); experiment: LTEA_HepaRG_CCND1: Life Technologies and Expression Analysis (LTEA) Assay for Cyclin D1 (CCND1) using HepaRG (AID 2283451)
Method in brief: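 Expression change is measured by qRT-PCR in HepaRG cells after 48 h treatment across eight concentrations topping at 100 uM, with duplicate wells and DMSO (0.5%) serving as baseline for bidirectional fitting.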

[5] = read-out: catalase (CAT), CAT (gene 847); experiment: LTEA_HepaRG_CAT: Life Technologies and Expression Analysis (LTEA) Assay for catalase (CAT) using HepaRG (AID 2283452)
Method in brief: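 HepaRG cells in serum-free induction medium, 0.5% DMSO vehicle, exposed 48 h in duplicate over 8 half-log concentrations from 100 uM. CAT mRNA measured by qRT-PCR, normalized to ACTB, GAPDH, POLR2A; bidirectional fit versus DMSO.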

[6] = read-out: flavin-containing dimethylaniline monooxygenases 3 (FMO3), FMO3 (gene 2328); experiment: LTEA_HepaRG_FMO3: Life Technologies and Expression Analysis (LTEA) Assay for flavin-containing dimethylaniline monooxygenases 3 (FMO3) using HepaRG (AID 2283453)
Method in brief: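 Differentiated HepaRG cells in serum-free induction medium, exposed 48 h in duplicate to 8 half-log concentrations up to 100 uM in 0.5% DMSO. FMO3 mRNA by qRT-PCR, normalized to ACTB, GAPDH, POLR2A; bidirectional fit vs DMSO.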

[7] = read-out: Cytochrome P450 (CYP1A1), CYP1A1 (gene 1543); experiment: LTEA_HepaRG_CYP1A1: Life Technologies and Expression Analysis (LTEA) Assay for Cytochrome P450 (CYP1A1) using HepaRG (AID 2283454)
Method in brief: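 Using HepaRG cultures with 0.5% DMSO as vehicle, eight-concentration exposures (max 100 uM) lasted 48 h. Transcript levels were measured by TaqMan qRT-PCR and normalized to ACTB, GAPDH and POLR2A.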

[8] = read-out: CFLAR gene, CFLAR (gene 8837); experiment: LTEA_HepaRG_CFLAR: Life Technologies and Expression Analysis (LTEA) Assay for CFLAR gene using HepaRG (AID 2283455)
Method in brief: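 Differentiated HepaRG cells in serum-free induction medium were exposed 48 h in duplicate to eight half-log concentrations up to 100 uM in 0.5% DMSO; mRNA measured by TaqMan qRT-PCR, normalized to ACTB, GAPDH, POLR2A; bidirectional fitting versus DMSO.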

[9] = read-out: Forkhead box O1 (FOXO1), FOXO1 (gene 2308); experiment: LTEA_HepaRG_FOXO1: Life Technologies and Expression Analysis (LTEA) Assay for Forkhead box O1 (FOXO1) using HepaRG (AID 2283456)
Method in brief: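 Differentiated HepaRG cells, in serum-free induction medium with 0.5% DMSO, exposed 48 h in duplicate to 8-point half-log series from 100 uM. FOXO1 mRNA measured by TaqMan qRT-PCR, normalized to ACTB, GAPDH, POLR2A; bidirectional fit versus DMSO.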

[10] = read-out: growth arrest and DNA damage 45 (GADD45A), GADD45A (gene 1647); experiment: LTEA_HepaRG_GADD45A: Life Technologies and Expression Analysis (LTEA) Assay for growth arrest and DNA damage 45 (GADD45A) using HepaRG (AID 2283458)
Method in brief: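 Differentiated HepaRG cells exposed 48 h in serum-free induction medium to 8 concentrations, top 100 uM in half-log steps, 0.5% DMSO. GADD45A mRNA quantified by qRT-PCR, normalized to ACTB, GAPDH and POLR2A; bidirectional fit versus DMSO.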

[11] = read-out: Forkhead box O3 (FOXO3), FOXO3 (gene 2309); experiment: LTEA_HepaRG_FOXO3: Life Technologies and Expression Analysis (LTEA) Assay for Forkhead box O3 (FOXO3) using HepaRG (AID 2283459)
Method in brief: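 Differentiated human HepaRG cells, 48 h post-plating, exposed in duplicate for 48 h in serum-free induction medium; 8-point half-log series from 100 uM in 0.5% DMSO. FOXO3 mRNA by TaqMan qRT-PCR, normalized to ACTB/GAPDH/POLR2A; bidirectional fit versus DMSO.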

[12] = read-out: ABC Transporter (ABCB1), ABCB1 (gene 5243); experiment: LTEA_HepaRG_ABCB1: Life Technologies and Expression Analysis (LTEA) Assay for ABC Transporter (ABCB1) using HepaRG (AID 2283460)
Method in brief: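 HepaRG cells exposed in duplicate for 48 h in serum-free induction medium to eight half-log concentrations up to 100 uM in 0.5% DMSO. ABCB1 mRNA quantified by qRT-PCR, normalised to ACTB, GAPDH and POLR2A; fitted bidirectionally versus DMSO.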

[13] = read-out: growth arrest and DNA damage 45 (GADD45B), GADD45B (gene 4616); experiment: LTEA_HepaRG_GADD45B: Life Technologies and Expression Analysis (LTEA) Assay for growth arrest and DNA damage 45 (GADD45B) using HepaRG (AID 2283461)
Method in brief: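 Human HepaRG monolayers receive chemicals for 48 h at eight half-log concentrations, highest 100 uM, in 0.5% DMSO. Expression is measured by TaqMan qRT-PCR and normalized to ACTB, GAPDH and POLR2A.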

[14] = read-out: ABC Transporter (ABCC3), ABCC3 (gene 8714); experiment: LTEA_HepaRG_ABCC3: Life Technologies and Expression Analysis (LTEA) Assay for ABC Transporter (ABCC3) using HepaRG (AID 2283462)
Method in brief: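 Transcriptional change of ABCC3 in HepaRG after 48 h treatment, determined by qRT-PCR normalized to endogenous controls. Concentrations spanned eight half-log steps to 100 uM in 0.5% DMSO.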

[15] = read-out: ABC Transporter (ABCB11), ABCB11 (gene 8647); experiment: LTEA_HepaRG_ABCB11: Life Technologies and Expression Analysis (LTEA) Assay for ABC Transporter (ABCB11) using HepaRG (AID 2283463)
Method in brief: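 Differentiated human HepaRG cells in serum-free induction medium, dosed in duplicate for 48 h. Eight-point half-log series from 100 uM in 0.5% DMSO; ABCB11 mRNA by qRT-PCR, normalized to ACTB, GAPDH, POLR2A, fitted bidirectionally versus DMSO.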

[16] = read-out: ABC Transporter (ABCC2), ABCC2 (gene 1244); experiment: LTEA_HepaRG_ABCC2: Life Technologies and Expression Analysis (LTEA) Assay for ABC Transporter (ABCC2) using HepaRG (AID 2283464)
Method in brief: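 After plating and 48 h culture, HepaRG medium is replaced with serum-free induction medium and chemicals are added (8 concentrations, max 100 uM, 0.5% DMSO) for 48 h. Total RNA then undergoes qRT-PCR for ABCC2 with housekeeping normalization.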

[17] = read-out: Broad substrate specificity ATP-binding cassette transporter ABCG2 (Homo sapiens) (UniProt Q9UNQ0); experiment: LTEA_HepaRG_ABCG2: Life Technologies and Expression Analysis (LTEA) Assay for ABC Transporter (ABCG2) using HepaRG (AID 2283465)
Method in brief: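 Differentiated HepaRG cells were exposed for 48 h in serum-free induction medium to 8 half-log concentrations, top 100 uM, in 0.5% DMSO. ABCG2 mRNA was measured by qRT-PCR, normalized to ACTB, GAPDH and POLR2A, with bidirectional fitting versus DMSO.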

[18] = read-out: ATP-citrate lyase (ACLY), ACLY (gene 47); experiment: LTEA_HepaRG_ACLY: Life Technologies and Expression Analysis (LTEA) Assay for ATP-citrate lyase (ACLY) using HepaRG (AID 2283466)
Method in brief: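 Differentiated HepaRG cells exposed 48 h in serum-free induction medium to eight half-log concentrations up to 100 uM in 0.5% DMSO, duplicates. Transcript measured by Fluidigm TaqMan qRT-PCR, normalized to ACTB, GAPDH, POLR2A; bidirectional fit versus DMSO.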

[19] = read-out: Peroxisomal acyl-coenzyme A oxidase 1 (ACOX1) gene, ACOX1 (gene 51); experiment: LTEA_HepaRG_ACOX1: Life Technologies and Expression Analysis (LTEA) Assay for Peroxisomal acyl-coenzyme A oxidase 1 (ACOX1) gene using HepaRG (AID 2283467)
Method in brief: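 HepaRG cells, plated 48 h then switched to serum-free induction medium, were exposed in duplicate for 48 h to 8-point half-log concentrations up to 100 uM in 0.5% DMSO. ACOX1 mRNA was measured by qRT-PCR, normalized to ACTB/GAPDH/POLR2A, and fitted bidirectionally versus DMSO.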

Measured: AC50

Sequence of Fatty acid synthase (Homo sapiens) (P49327 whole entry, looked up): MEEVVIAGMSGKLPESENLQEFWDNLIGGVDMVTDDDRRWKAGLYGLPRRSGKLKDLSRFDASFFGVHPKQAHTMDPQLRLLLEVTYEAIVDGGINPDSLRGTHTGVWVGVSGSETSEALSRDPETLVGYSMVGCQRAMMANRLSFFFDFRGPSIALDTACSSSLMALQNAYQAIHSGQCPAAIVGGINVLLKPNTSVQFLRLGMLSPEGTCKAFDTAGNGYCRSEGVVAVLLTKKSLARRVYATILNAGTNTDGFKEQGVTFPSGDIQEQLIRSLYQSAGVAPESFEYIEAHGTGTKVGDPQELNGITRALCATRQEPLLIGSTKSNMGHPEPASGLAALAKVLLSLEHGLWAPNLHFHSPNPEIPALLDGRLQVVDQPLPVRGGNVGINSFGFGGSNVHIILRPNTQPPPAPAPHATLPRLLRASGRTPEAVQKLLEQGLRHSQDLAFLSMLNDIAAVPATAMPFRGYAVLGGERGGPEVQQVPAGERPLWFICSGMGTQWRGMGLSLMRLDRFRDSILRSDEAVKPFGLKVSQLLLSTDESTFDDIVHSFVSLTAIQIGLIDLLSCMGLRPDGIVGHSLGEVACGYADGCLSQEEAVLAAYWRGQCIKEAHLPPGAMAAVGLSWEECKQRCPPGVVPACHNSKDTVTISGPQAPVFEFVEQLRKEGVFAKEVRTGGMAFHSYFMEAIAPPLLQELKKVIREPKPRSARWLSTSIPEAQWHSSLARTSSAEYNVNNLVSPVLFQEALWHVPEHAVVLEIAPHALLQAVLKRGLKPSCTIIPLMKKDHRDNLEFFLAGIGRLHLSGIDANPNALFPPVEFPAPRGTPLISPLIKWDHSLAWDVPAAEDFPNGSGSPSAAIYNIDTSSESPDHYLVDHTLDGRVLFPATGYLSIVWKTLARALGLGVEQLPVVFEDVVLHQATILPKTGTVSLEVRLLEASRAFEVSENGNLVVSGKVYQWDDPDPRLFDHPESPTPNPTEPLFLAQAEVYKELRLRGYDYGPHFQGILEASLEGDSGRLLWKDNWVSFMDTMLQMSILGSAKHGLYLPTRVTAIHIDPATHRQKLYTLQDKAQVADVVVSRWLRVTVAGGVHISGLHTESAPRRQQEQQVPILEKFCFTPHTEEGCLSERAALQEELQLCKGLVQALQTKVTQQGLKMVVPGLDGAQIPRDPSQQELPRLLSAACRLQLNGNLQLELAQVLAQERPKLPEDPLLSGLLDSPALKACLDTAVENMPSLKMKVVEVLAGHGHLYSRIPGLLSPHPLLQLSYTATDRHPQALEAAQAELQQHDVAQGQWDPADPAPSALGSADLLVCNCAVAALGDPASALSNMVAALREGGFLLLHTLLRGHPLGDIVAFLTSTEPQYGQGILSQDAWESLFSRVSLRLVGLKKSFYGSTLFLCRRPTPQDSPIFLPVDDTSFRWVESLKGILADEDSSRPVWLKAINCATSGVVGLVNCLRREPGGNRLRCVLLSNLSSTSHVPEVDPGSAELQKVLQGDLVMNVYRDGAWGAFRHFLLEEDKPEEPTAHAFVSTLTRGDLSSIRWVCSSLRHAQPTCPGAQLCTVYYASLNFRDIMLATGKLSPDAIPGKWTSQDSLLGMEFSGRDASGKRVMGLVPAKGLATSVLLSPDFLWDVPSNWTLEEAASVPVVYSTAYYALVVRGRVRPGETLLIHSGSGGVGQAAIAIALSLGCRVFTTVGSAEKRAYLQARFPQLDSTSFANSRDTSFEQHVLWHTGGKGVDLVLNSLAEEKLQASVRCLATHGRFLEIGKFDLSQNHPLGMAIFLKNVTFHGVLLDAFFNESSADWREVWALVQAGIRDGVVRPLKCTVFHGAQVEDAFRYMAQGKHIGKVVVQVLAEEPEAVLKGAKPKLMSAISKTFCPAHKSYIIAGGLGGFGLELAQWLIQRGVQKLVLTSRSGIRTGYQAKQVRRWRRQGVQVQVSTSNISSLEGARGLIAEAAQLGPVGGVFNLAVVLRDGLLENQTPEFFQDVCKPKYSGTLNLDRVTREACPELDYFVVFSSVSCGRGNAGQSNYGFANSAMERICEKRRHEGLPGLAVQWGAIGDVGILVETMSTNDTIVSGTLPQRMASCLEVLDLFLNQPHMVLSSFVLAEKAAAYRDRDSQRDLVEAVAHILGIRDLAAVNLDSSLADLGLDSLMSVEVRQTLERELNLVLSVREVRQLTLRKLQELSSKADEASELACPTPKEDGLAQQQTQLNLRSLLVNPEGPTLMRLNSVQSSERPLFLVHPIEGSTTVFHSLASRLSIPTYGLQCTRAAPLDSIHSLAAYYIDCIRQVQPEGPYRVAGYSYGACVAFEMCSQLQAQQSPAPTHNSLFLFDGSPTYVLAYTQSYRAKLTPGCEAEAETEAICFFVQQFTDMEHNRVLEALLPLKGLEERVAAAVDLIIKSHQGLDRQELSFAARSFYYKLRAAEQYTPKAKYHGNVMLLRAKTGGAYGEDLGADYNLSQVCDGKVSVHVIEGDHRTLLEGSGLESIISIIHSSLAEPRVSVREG
Sequence of Broad substrate specificity ATP-binding cassette transporter ABCG2 (Homo sapiens) (Q9UNQ0 whole entry, looked up): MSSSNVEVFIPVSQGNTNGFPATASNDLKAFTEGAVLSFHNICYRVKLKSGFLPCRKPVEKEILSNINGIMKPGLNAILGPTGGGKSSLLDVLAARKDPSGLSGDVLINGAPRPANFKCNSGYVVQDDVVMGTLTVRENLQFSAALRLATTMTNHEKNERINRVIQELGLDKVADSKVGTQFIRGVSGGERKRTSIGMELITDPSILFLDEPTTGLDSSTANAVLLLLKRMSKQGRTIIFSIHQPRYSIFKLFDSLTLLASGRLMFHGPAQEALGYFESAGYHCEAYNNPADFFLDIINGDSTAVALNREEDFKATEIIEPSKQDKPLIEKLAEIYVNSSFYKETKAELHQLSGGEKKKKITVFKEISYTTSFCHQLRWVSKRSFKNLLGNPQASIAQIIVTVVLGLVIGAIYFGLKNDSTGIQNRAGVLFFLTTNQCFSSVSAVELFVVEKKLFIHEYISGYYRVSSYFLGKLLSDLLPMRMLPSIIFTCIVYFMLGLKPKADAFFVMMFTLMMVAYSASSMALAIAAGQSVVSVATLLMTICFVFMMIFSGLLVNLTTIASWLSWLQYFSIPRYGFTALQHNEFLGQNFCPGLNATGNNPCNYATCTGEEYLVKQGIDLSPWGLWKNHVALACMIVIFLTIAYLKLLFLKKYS

O=c1[nH]cnc2c1ncn2[C@H]1CC[C@@H](CO)O1
inactive: all assays above

CCCC(CCC)C(=O)O
active: [7] 64.3 µM
not listed: [11]
inactive: all other assays above

CCCCCOC(C)=O
not listed: [11]
inactive: all other assays above

CNC(C)=O
active: [7] 75.2 µM
inactive: all other assays above

CCCCOC(=O)c1ccccc1
not listed: [11]
inactive: all other assays above

CC[C@H](C)C(=O)O[C@H]1C[C@H](O)C=C2C=C[C@H](C)[C@H](CC[C@@H](O)C[C@@H](O)CC(=O)O)[C@H]21
active: [1] 3.08 µM | [7] 9.15 µM | [18] 9.05 µM
not listed: [11]
inactive: all other assays above
